This note sets out measurements from PubChem BioAssay (Tox21).

Records with an inconclusive call do not appear. A call without a number means that no potency is given here. Active and inactive are the calls of the source. Calls follow the shape of the full dose curve.

For this test, the system named is thyroid hormone receptor (rat, GH3 cells). Description: qHTS assay to identify small molecule agonists of the thyroid receptor (TR) signaling pathway (AID 743066). Particulars: GH3.TRE-Luc cells, TR agonist luciferase, 24 h; series mostly up to 83.9 µM. On the technique in general: In qHTS, concentration-response curves come from the screen itself.
As for `CC(C)(C)C(O)C(Oc1ccc(Cl)cc1)n1cncn1` (centres undefined), the Potency result is “inactive”.

On to `O=C(NC(=O)c1c(F)cccc1F)Nc1cc(Cl)c(Oc2ncc(C(F)(F)F)cc2Cl)c(Cl)c1`, for which the Potency entry is “inactive”.

Consider `CC(C)(CCl)C(=O)Cl`, for which the Potency result was “inactive”.

On to `C=CC[C@]1(O)CC[C@H]2[C@@H]3CCC4=CC(=O)CCC4=C3C=C[C@@]21C`, for which the Potency entry was “inactive”.

For the molecule `CC(=O)c1cc2c(cc1C)C(C)(C)C(C)CC2(C)C` (centres undefined), the Potency result was “inactive”.

For `O=S(=O)(O)C(F)(F)C(F)(F)C(F)(F)C(F)(F)F`, the Potency entry is “inactive”.

Regarding `ClP(Cl)(Cl)(Cl)Cl`, the Potency entry was “inactive”.

As to `N#CCC#N`, the Potency entry is “inactive”.

Take `CCCN(CC1CC1)c1c([N+](=O)[O-])cc(C(F)(F)F)cc1[N+](=O)[O-]`: the Potency entry is “inactive”.

Turning to `CO/N=C(/C(=O)OC)c1ccccc1COc1ccccc1C`, the Potency result is “inactive”.

Consider `COc1nn(CSP(=S)(OC)OC)c(=O)s1`, for which the Potency result was “inactive”.

Regarding `O=C(CCl)c1ccc(Cl)cc1Cl`, the Potency entry is “inactive”.

As for `O=C1c2ccccc2C(=O)C1C(=O)C(c1ccccc1)c1ccccc1`, the Potency entry was “inactive”.

Take `O=C(CBr)c1ccccc1`: the Potency entry is “inactive”.

In the case of `CO/C=C(/C(=O)OC)c1ccccc1COc1cccc(C(F)(F)F)n1`, the Potency result was “inactive”.

As for `CCCC(Cn1cncn1)c1ccc(Cl)cc1Cl` (centres undefined), the Potency entry was “inactive”.

For the molecule `O=C(Nc1ccccc1)Nc1ccnc(Cl)c1`, the Potency entry is “inactive”.

`COCCOCCO`: the Potency result is “inactive”.

As for `CC1(C)CCC(Cc2ccc(Cl)cc2)C1(O)Cn1cncn1` (centres undefined), the Potency result is “inactive”.

With `OC(c1ccc(Cl)cc1)(c1ccc(Cl)cc1)c1cccnc1`, the Potency result was “inactive”.

As for `N#Cc1cc(I)c(O)c(I)c1`, the Potency result is “inactive”.

Turning to `C[N+](C)(C)CCCl`, the Potency entry was “inactive”.

As for `CN(C)c1ccc(N(C)C)cc1`, the Potency result is “inactive”.

For the molecule `O=S1(=O)OC(c2cc(Br)c(O)c(Br)c2)(c2cc(Br)c(O)c(Br)c2)c2ccccc21`, the Potency result was “inactive”.
